Measured values: PubChem BioAssay (EPA / NIEHS)
“And” between values parts separate entries of the source, which are not always exact repeats. Identical values can stand only once. Some compounds were tested as several samples or in several runs, with calls that do not always agree. The source made the active and inactive calls. The calls were made as follows: active = hit-call score of the fitted dose curve at least 0.9, where 1 is the maximum; inactive = score below 0.9.

Test: BSK_3C_SRB: Viability Assessment in the BioMAP Diversity Plus: 3C Assay (AID 2283023);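 also: fitted both ways against DMSO so a hit may be signal rise or drop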
Conditions: primary human endothelial cells (HUVEC)
Method: BSK_3C is a cell-based, multiplexed-readout assay that uses umbilical vein endothelium, a human vascular primary cell, with measurements taken at 24 hours after chemical dosing in a 96-well plate.BSK_3C_SRB is an assay component measured in the BSK_3C assay. It measures 0.1% sulforhodamine related to cell death using Sulforhodamine staining technology.Data from the assay component BSK_3C_SRB was analyzed into 1 assay endpoint. This assay endpoint, BSK_3C_SRB, was analyzed with bidirectional fitting relative to DMSO as the negative control and baseline of activity. Using a type of viability reporter, gain or loss-of-signal activity can be used to understand changes in the signaling. Furthermore, this assay endpoint can be referred to as a primary readout, because this assay has produced multiple assay endpoints where this one serves a signaling function. To generalize the intended target to other relatable targets, this assay endpoint is annotated to the cell morphology intended target family, where the subfamily is cell conformation.
The levels of cell surface (or secreted, indicated by the prefix "s") biomarker endpoints were measured by ELISA. Overt cytotoxicity to cells in confluent adherent cultures (all systems other than the BT system) was assessed by measuring total protein levels using sulforhodamine B (SRB) staining in parallel cultures at the time of biomarker measurements, indicated as SRB endpoints. For proliferation assays for adherent cell types, individual cell types are cultured at sub-confluence and relative cell numbers quantified by SRB staining at time points optimized for each system (48 h: 3C and CASM3C systems; 72 h: BT and HDF3CGF systems; 96 h: SAg system). SRB was performed by staining cells with 0.1% SRB after fixation with 10% TCA and reading wells at 560 nm.Viability and proliferation of PBMC (T cells) was quantified by Alamar Blue reduction for the SAg and BT systems. For PBMC viability (referred to as PBMC Cytotoxicity within the assay endpoint names), cells were plated (75,000/well in a 96-well plate) and then chemical samples added for 1 h before addition of activators, SEB and TSST-1 (20 ng/mL final concentration each). Cells were incubated for 90 h. Then, Alamar Blue (20 uL/well) (Invitrogen, Cat DAL1100) was added for 6 h, and the plates were read with a fluorescence microplate reader at 546/580 nm (excitation/emission). For PBMC proliferation, cells were plated and activated as above but incubated for only 16 h prior to addition of Alamar Blue. Plates were read after 6 h.

SMILES | AC50 | outcome
N#Cc1c(-c2ccc(Cl)cc2)[nH]c(C(F)(F)F)c1Br | 1.61 µM (active) | 
CC(C)Nc1ccc(Nc2ccccc2)cc1 | 11 µM (active) | 
Cc1ccc(O)cc1C |  | inactive
CCC1(c2ccccc2)C(=O)N=C(O)NC1=O (stereo not given) |  | inactive
O=C(O)C(F)(F)OC(F)(F)C(F)(F)OC(F)(F)C(=O)O |  | inactive
N#Cc1cc([N+](=O)[O-])ccc1N |  | inactive
Cc1ccc(N)cc1N |  | inactive
O=C(O)C1C(C(=O)O)C2(Cl)C(Cl)=C(Cl)C1(Cl)C2(Cl)Cl (stereo not given) |  | inactive
c1ccc(OP(Oc2ccccc2)Oc2ccccc2)cc1 |  | inactive
COP(=O)(O)OC |  | inactive
COC(=O)C(F)(F)C(F)(F)OC(F)(C(F)(F)F)C(F)(F)OC(F)=C(F)F (stereo not given) |  | inactive
CCOP(=S)(NC(C)C)Oc1ccccc1C(=O)OC(C)C (stereo not given) |  | inactive
OCC(F)(F)OC(F)(F)C(F)(F)OC(F)(F)C(F)(F)OC(F)(F)CO | 30 µM (active) | inactive
Nc1ccc([N+](=O)[O-])cc1Cl |  | inactive
c1cc2c3c(cccc3c1)CC2 |  | inactive
ClC(Cl)(Cl)c1ccccc1 |  | inactive
CCCCN(CCCC)SN(C)C(=O)Oc1cccc2c1OC(C)(C)C2 | 29.5 µM (active) | 
O=P1(N(CCCl)CCCl)NCCCO1 (stereo not given) |  | inactive
CC(Cl)(Cl)C(=O)O |  | inactive
c1nc[nH]n1 |  | inactive

SMILES | AC50 | outcome
ClC(Cl)c1ccccc1 |  | inactive
ClC(Cl)=C(c1ccc(Cl)cc1)c1ccccc1Cl | 7.99 µM (active) | 
Nc1ccc2ccccc2c1 |  | inactive
CCOP(=S)(S)OCC |  | inactive
CCCCCCCc1ccc(O)cc1 | 39.2 µM (active) | 
CSC(C)(C)C=NO |  | inactive
CCNc1nc(Cl)nc(NC(C)(C)C)n1 |  | inactive
OCC(F)(F)OC(F)(F)C(F)(F)OC(F)(F)C(F)(F)OC(F)(F)F | 25.7 µM (active) and 49.8 µM (active) | 
CCCCN(CCCC)N=O |  | inactive
CCCCc1ccccc1 |  | inactive
CC(C)(C)c1ccccc1OP(=O)(Oc1ccccc1)Oc1ccccc1 | 20 µM (active) | 
O=C(O)C(F)(F)OC(F)(F)C(F)(F)OC(F)(F)F |  | inactive
C=CC(=O)OCC(CC)(COC(=O)C=C)COC(=O)C=C | 2.33 µM (active) | 
c1ccc2c(c1)sc1ccccc12 |  | inactive
O=C(O)C(F)(OC(F)(F)C(F)(F)C(F)(F)F)C(F)(F)F (stereo not given) |  | inactive
O=c1ssc(Cl)c1Cl | 5.07 µM (active) | 
Nc1cc2c3c(c1)C(c1ccccc1)=N[C@@H](NC(=O)c1cccnc1)C(=O)N3CC2 |  | inactive
O=S1(=O)OCC2C(CO1)C1(Cl)C(Cl)=C(Cl)C2(Cl)C1(Cl)Cl (stereo not given) | 20 µM (active) | 
CCC(C)(C)c1ccc(O)cc1 |  | inactive
